In PubChem BioAssay AID1259421 (Broad Institute, 2018):
Values joined by “and” are separate entries in the source; they are usually repeats but may differ in a detail not shown here. Identical values can stand only once. The campaign covered roughly 6,400 compounds. About 610 (9.5%) were called active. No stated cut-off is given here; in the data, active means activity change below about -70%; inconclusive means no clear call, values can overlap the other calls; inactive means above that. What follows is part of a selection rich in actives, with near analogues and random picks from the rest. Where a structure was tested more than once in an assay, its records may differ in their call.

Test: Toxoplasma gondii ME49Luc growth in HeLa cells, luciferase, no IFN-y, primary screen (AID 1259421)
Details: T. gondii ME49Luc in HeLa, 72 h, stronger effect = lower value, concentration not given here

| Compound | activity change, negative = inhibition |
| --- | --- |
| C[C@@H]1O[C@@H](OC[C@H]2OC(Oc3c(-c4ccc(OCCO)c(OCCO)c4)oc4cc(OCCO)cc(O)c4c3=O)[C@H](O)[C@@H](O)[C@@H]2O)[C@H](O)[C@H](O)[C@H]1O (stereo partly drawn) | 0.547% (inactive) |
| OCCOCCN1CCN(Cc2cccc(Oc3ccccc3)c2)CC1 | 8.65% (inactive) |
| O=S(=O)(c1ccccc1)c1cnc2c(N3CCNCC3)cccc2c1 | 8.53% (inactive) |
| CC[C@@H]1C(=O)N(C)c2cnc(Nc3ccc(C(=O)NC4CCC(N5CCN(CC6CC6)CC5)CC4)cc3OC)nc2N1C(C)C (stereo partly drawn) | -84.3% (active) |
| O=C(Nc1ccccc1)c1cc([N+](=O)[O-])ccc1Cl | 14.5% (inactive) and 9.52% (inactive) |
| Cc1cc(C)c(N(Cc2ccccc2)S(=O)(=O)c2ccc(OCCNC(=O)c3cc4ccccc4o3)cc2)c(C(=O)NO)c1 | -49.7% (inactive) |
| CC1(C)C2CC[C@]3(C)[C@H](C(=O)C=C4[C@@H]5C[C@@](C)(C(=O)O)CC[C@]5(C)CC[C@]43C)[C@@]2(C)CC[C@@H]1OC(=O)CCC(=O)O (stereo partly drawn) | 6.15% (inactive) and 3.75% (inactive) |
| Cl/C(=C\n1cncn1)c1ccc(Cl)cc1Cl | -11.5% (inactive) |
| CN(CCOc1ccc(CC(Nc2ccccc2C(=O)c2ccccc2)C(=O)O)cc1)c1ccccn1 (stereo not drawn) | 1.37% (inactive) |
| CC(=O)Nc1ccc(C(=O)O)cc1 | 5.72% (inactive) |
| O=C1CSC(=O)N1 | 20.7% (inactive) |
| COc1ccc(Cn2ccc3ccc(C(=O)NO)cc32)cc1 | 1.1% (inactive) |
| CCC1OC(=O)[C@H](C)C(=O)[C@H](C)[C@@H](OC2O[C@H](C)C[C@H](N(C)C)[C@H]2O)[C@](C)(OC)C[C@@H](C)C(=O)[C@@H](C)[C@@H]2N(CCCCn3cnc(-c4cccnc4)c3)C(=O)O[C@]12C (stereo partly drawn) | -0.624% (inactive) |
| COC[C@H](NC(=O)c1cnc(C)s1)C(=O)N[C@@H](COC)C(=O)N[C@@H](Cc1ccccc1)C(=O)C1(C)CO1 (stereo partly drawn) | -88.8% (active) |
| O=c1[nH]c(=O)n([C@H]2C[C@H](O)[C@@H](CO)O2)cc1F | -81.1% (active) |
| N#C/C(=C/c1ccc(O)c(O)c1)C(=O)Nc1ccccc1 | 11.3% (inactive) |
| C[C@H](NC(=O)Cc1cc(F)cc(F)c1)C(=O)N[C@@H]1C(=O)N(C)c2ccccc2-c2ccccc21 | -81.4% (active) |
| COc1cc(OC)c2c(=O)c(OC)c(-c3ccccc3)oc2c1 | 43.5% (inactive) |
| Cc1ccc([N+](=O)[O-])cc1S(=O)(=O)N(C)/N=C/c1cnc2ccc(Br)cn12 | -80.3% (active) |
| CC(=O)Nc1ccccc1 | 7.35% (inactive) and 14.6% (inactive) |
| O=C1[C@@H](Cc2ccc(O)cc2)N2C(=O)CCN(C(=O)NCc3ccccc3)[C@H]2CN1Cc1cccc2ccccc12 | 1.58% (inactive) |
| O=C(CO)C(O)C(O)C(O)CO (stereo not drawn) | 2.77% (inactive) |
| COc1cc(OC)c(C(C)=O)c(O)c1C | 2.79% (inactive) |
| O=C(Nc1cn[nH]c1-c1nc2ccc(CN3CCOCC3)cc2[nH]1)NC1CC1 | -84.3% (active) |
| CCOc1nc2cccc(C(=O)O)c2n1Cc1ccc(-c2ccccc2-c2nn[nH]n2)cc1 | -59.6% (inactive) |
| OC1(c2ccc(Cl)cc2)CCNCC1 | 13.9% (inactive) |

| Compound | activity change, negative = inhibition |
| --- | --- |
| Cn1cc(CNCC2CCN(c3ncc(C(=O)NO)cn3)CC2)c2ccccc21 | -88.1% (active) |
| COc1cc(OC)c(-c2c(OC)cc(OC)cc2OC)c(OC)c1 | -0.897% (inactive) |
| CN(Cc1ccccc1)Cc1ccccc1 | 16.3% (inactive) |
| Cc1nc(C)c(-c2ccc(C3CCC(CC(=O)O)CC3)cc2)nc1C(N)=O (stereo not drawn) | 21.5% (inactive) |
| CC(C)[N+]1(C)C2CCC1CC(OC(=O)C(CO)c1ccccc1)C2 (stereo not drawn) | 0.0846% (inactive) |
| COc1cc(Nc2ncc(F)c(Nc3ccc4c(n3)NC(=O)C(C)(C)O4)n2)cc(OC)c1OC | -51.7% (inactive) and -21% (inactive) |
| C#C[C@]1(O)CCC2C3CCc4cc(OC5CCCC5)ccc4C3CC[C@@]21C (stereo partly drawn) | 33.4% (inactive) |
| CCC(CC)O[C@@H]1C=C(C(=O)O)C[C@H](N)[C@H]1NC(C)=O | 3.98% (inactive) |
| CC(C)(C)CC(C)(C)c1ccc(O)c(-n2nc3ccccc3n2)c1 | 47.6% (inactive) |
| C[C@@H]1CC[C@@]2(OC1)O[C@H]1C[C@H]3[C@@H]4CC=C5C[C@@H](O)CC[C@]5(C)[C@H]4CC[C@]3(C)[C@H]1[C@@H]2C | 6.17% (inactive) |
| CN1C2CC(OC(=O)[C@H](CO)c3ccccc3)C[C@H]1[C@H]1OC21 (stereo partly drawn) | 1.54% (inactive) |
| CC1(C)CC[C@]2(C(=O)O)CC[C@]3(C)C(=CCC4[C@@]5(C)CC[C@@H](O)C(C)(C)C5CC[C@]43C)C2C1 (stereo partly drawn) | 10.1% (inactive) |
| COC(=O)[C@H]1[C@H]2C[C@@H]3c4[nH]c5ccccc5c4CCN3C[C@H]2C[C@@H](OC(=O)c2cc(OC)c(OC)c(OC)c2)[C@@H]1OC | -2.54% (inactive) |
| O=C(NC1CCCCC1)NC1CCCCC1 | 10.9% (inactive) |
| CC(C)c1ccc(C(=O)NCCOc2ccc(C(=O)O)cc2)cc1 | 52.4% (inactive) |
| N[C@@H](C(=O)O)[C@@H](OCc1ccccc1)C(=O)O (racemic) | 8.74% (inactive) |
| COC(=O)[C@H](CC(C)C)NC(=O)[C@@H](N)CC(C)C | 4.82% (inactive) |
| CC(=O)OCC(=O)[C@@]1(O)[C@@H](C)CC2C3CCC4=CC(=O)C=C[C@]4(C)[C@@]3(F)[C@@H](O)C[C@@]21C (stereo partly drawn) | -12.5% (inactive) |
| OC[C@H]1O[C@H](O)C[C@@H](O)[C@@H]1O | -36.7% (inactive) |
| C[C@H]1CC2C3CCC4=CC(=O)C=C[C@]4(C)[C@@]3(F)[C@@H](O)C[C@]2(C)[C@@]1(O)C(=O)COP(=O)(O)O (stereo partly drawn) | -6.5% (inactive) |
| CCCCCCCCCC(=O)N[C@@H](Cc1c[nH]c2ccccc12)C(=O)N[C@H](CC(N)=O)C(=O)N[C@@H](CC(=O)O)C(=O)N[C@@H]1C(=O)NCC(=O)N[C@@H](CCCN)C(=O)N[C@@H](CC(=O)O)C(=O)N[C@H](C)C(=O)N[C@@H](CC(=O)O)C(=O)NCC(=O)N[C@H](CO)C(=O)N[C@@H]([C@@H](C)CC(=O)O)C(=O)N[C@@H](CC(=O)c2ccccc2N)C(=O)O[C@@H]1C | 5.37% (inactive) |
| CS(=O)(=O)CCNCc1ccc(-c2ccc3ncnc(Nc4ccc(OCc5cccc(F)c5)c(Cl)c4)c3c2)o1 | -64.5% (inactive) and -82.3% (active) |
| COc1cc2ncnc(Nc3ccc(F)c(Cl)c3)c2cc1OCCCN1CCOCC1 | 15.9% (inactive) |
| CNC(=O)c1ccc2cc([C@]3(O)CCn4cncc43)ccc2c1 | 9.56% (inactive) |
| COC(=O)C(Cc1ccc(OCCn2c(=O)sc3cc(C(=O)c4ccccc4)ccc32)cc1)C(=O)OC | 18.5% (inactive) |
| Nc1c2c(nc3ccccc13)CCCC2 | -1.53% (inactive) and -2.1% (inactive) |

| Compound | activity change, negative = inhibition |
| --- | --- |
| COc1cccc2c1C(=O)c1c(O)c3c(c(O)c1C2=O)C[C@@](O)(C(=O)CO)C[C@@H]3OC1C[C@H](N)[C@H](O)[C@H](C)O1 (stereo partly drawn) | -87.6% (active) |
| CCn1c2ccccc2c2cc(Nc3ccnc(NCCCN4CCOCC4)n3)ccc21 | -53.7% (inactive) |
| CS(=O)(=O)Nc1ccc2oc3c(OC(F)F)ccc(C(=O)Nc4c(Cl)cncc4Cl)c3c2c1 | 27.8% (inactive) |
| COc1ccc2c(O[C@H]3CC4C(=O)N(C)CCCC/C=C\[C@@H]5C[C@@]5(C(=O)NS(=O)(=O)C5CC5)NC(=O)[C@@H]4C3)cc(-c3nc(C(C)C)cs3)nc2c1C (stereo partly drawn) | -71.4% (active) |
| CC[C@@H]1Cn2c(c3nc(-c4ccccc4)nc-3n(C)c2=O)N1 | 8.44% (inactive) and 12.6% (inactive) |
| CC(C)=CCOc1cc2oc(=O)ccc2cc1O | -2.69% (inactive) |
| CCCCCCCCCCCCN1CCCCCC1=O | 10.1% (inactive) |
| O=C(O)Cc1csc(-c2ccc(Cl)cc2)n1 | 15.8% (inactive) |
| CN1CCN(C(=O)c2nc3ccc(Cl)cc3[nH]2)CC1 | 1.51% (inactive) and 15.6% (inactive) |
| COc1ccc(-c2cc(=O)c3c(O)cc(OC)c(OC)c3o2)c(OC)c1 | 12.5% (inactive) |
| O=C(CS(=O)Cc1ccco1)NC/C=C\COc1cc(CN2CCCCC2)ccn1 (stereo not drawn) | 8.76% (inactive) |
| CC1CC2C3CCC4=CC(=O)C=CC4(C)C3(F)C(O)CC2(C)C1(O)C(=O)CO (stereo not drawn) | -10.3% (inactive) |
| CC(=O)[C@H]1CCC2C3CCC4=CC(=O)CC[C@]4(C)C3[C@H](OC(=O)CCC(=O)O)C[C@@]21C (stereo partly drawn) | -2.62% (inactive) |
| Fc1ccc(-c2nc3n(c2-c2ccncc2)CCS3)cc1 | -79.8% (active) |
| CCCCCCNC(=O)n1cc(F)c(=O)[nH]c1=O | -97.3% (active) |
| CC(=O)OCCN1C(=O)c2c(C)nc3ccc(S(=O)(=O)N4CCOCC4)cc3c2C1=O | -1.17% (inactive) |
| COc1cc2nc(N3CCN(C(=O)c4ccco4)CC3)nc(N)c2cc1OC | 0.803% (inactive) and 4.94% (inactive) |
| N#C/C(=C/c1ccc(O)c(O)c1)C(=O)NCCCCc1ccccc1 | 28.9% (inactive) |
| COc1cnc(-n2cnc(C)n2)c2[nH]cc(C(=O)C(=O)N3CCN(C(=O)c4ccccc4)CC3)c12 | 22.1% (inactive) |
| CS(=O)(=O)c1ccc(C(=O)Nc2ccc(Cl)c(-c3ccccn3)c2)c(Cl)c1 | 19.4% (inactive) |
| O=C(Nc1ncc(SCCN2CCCC2)s1)[C@]1(c2ccc(S(=O)(=O)C3CC3)cc2)C[C@H]1C1CCCCC1 | -76.3% (active) and -62.6% (inactive) |
| Clc1ccc(C(Cn2ccnc2)OCc2csc3c(Cl)cccc23)c(Cl)c1 (stereo not drawn) | -75.6% (active) |
| CS(=O)(=O)Nc1cc2occ(NC=O)c(=O)c2cc1Oc1ccccc1 | 15.7% (inactive) |
| CC[C@]1(O)CC2CN(CCc3c([nH]c4ccccc34)[C@@](C(=O)OC)(c3cc4c(cc3OC)N(C)[C@H]3[C@@](O)(C(=O)OC)[C@H](OC(C)=O)[C@]5(CC)C=CCN6CC[C@]43[C@@H]65)C2)C1 (stereo partly drawn) | -90.8% (active) |
| Nc1ccn(C[C@@H](CO)OCP(=O)(O)O)c(=O)n1 | -60.1% (inactive) |
| COc1ccc2cccc(N3CCN(CCNC(=O)c4ccc(F)cc4)CC3)c2c1 | 40.8% (inactive) and 23.4% (inactive) |
